In one assay the test system is SERPINA7 (gene 6906). The assay is described as follows: CCTE_GLTED_hTBG: CCTE's human Thyroxine-binding Globulin (TBG) Inhibition Assay, Great Lakes Toxicology and Ecology Division (GLTED) Lab (AID 2284343).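 Further: active chemicals lower fluorescence versus DMSO baseline by displacing probe.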 The essentials: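 Measures how far test chemicals displace ANSA bound to purified human TBG. The read-out is fluorescence at 380 nm excitation and 475 nm emission, taken after 2 h of incubation.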

Assay [1] can be described thus: IUF_NPC1_cytotoxicity_72hr: Cytotoxicity Assessment at 72 hours in the Leibniz Research Institute for Environmental Medicine (IUF) Neural Progenitor Cell Proliferation Assay (NPC1) (AID 2284332).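 Further: rising LDH signal means more cytotoxicity.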 Summed up: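 hNPC spheres (fetal brain, gestational week 16-19) grown under proliferative EGF/FGF conditions, pH 7.2-7.6, were treated continuously for 72 h. Cytotoxicity came from LDH-coupled resazurin fluorescence in each well's supernatant.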

Assay [2] can be described thus: CCTE_Mundy_HCI_iCellGluta_NOG_NeuronCount: CCTE's Neurite Outgrowth Assay in iCellGluta cells for Neuron Count, Mundy Lab (AID 2284340).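 Further: cells fixed about 48 h after compound addition.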 Summed up:
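Neuron count read by automated high-content imaging of Hoechst 33342 and betaIII-tubulin/Alexa Fluor-488 labelling in human iPSC glutamatergic neurons. Activity fitted relative to DMSO.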

A short description of assay [3]: CCTE_Mundy_HCI_iCellGluta_NOG_NeuriteCount: CCTE's Neurite Outgrowth Assay in iCellGluta cells for Neurite Count, Mundy Lab (AID 2284342).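 Further: chemical exposure about 48 hours starting 2 hours after plating.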
Assay [4] is described as follows: Tanguay_ZF_120hpf_MO24: Oregon State University Tanguay Lab 24 Hour Post-fertilization zebrafish Assay for Mortality (AID 2284389; active means hit-call score of the fitted dose curve at least 0.9, where 1 is the maximum; inactive means score below 0.9). The essentials:
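Dechorionated wild-type zebrafish embryos, 1 per well, statically exposed from 6 hpf at 28C, 0.64% DMSO final. Mortality scored as binary present/absent at 24 hpf by brightfield microscopy, relative to DMSO.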

Assay [5] in a line: Tanguay_ZF_120hpf_DP24: Oregon State University Tanguay Lab 24 Hour Post-fertilization zebrafish Assay for Delayed Development (AID 2284390; active means hit-call score of the fitted dose curve at least 0.9, where 1 is the maximum; inactive means score below 0.9). The essentials:
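Dechorionated 5D wild-type zebrafish embryos exposed statically from 6 hpf, one per well, 0.64% DMSO final, 28 C, sealed and dark. Developmental progression scored at 24 hpf by brightfield as binary present/absent; dead embryos excluded.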

The nature of assay [6]: Tanguay_ZF_120hpf_CRAN: Oregon State University Tanguay Lab 120 Hour Post-fertilization zebrafish Assay for Craniofacial Malformation (AID 2284397; active means hit-call score of the fitted dose curve at least 0.9, where 1 is the maximum; inactive means score below 0.9). The essentials: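 Dechorionated Tropical 5D wild-type zebrafish embryos, one per well, were statically exposed from 6 to 120 hpf at 28C in 0.64% DMSO, with 5uM trimethyltin chloride as positive control. Craniofacial malformation was scored present/absent by brightfield microscopy, relative to DMSO.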

Assay [7] in a line: Tanguay_ZF_120hpf_AXIS: Oregon State University Tanguay Lab 120 Hour Post-fertilization zebrafish Assay for Axial Malformation (AID 2284398; active means hit-call score of the fitted dose curve at least 0.9, where 1 is the maximum; inactive means score below 0.9). Summed up: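 Dechorionated 5D wild-type zebrafish embryos exposed statically, one per well, from 6 to 120 hpf at 28C, 0.64% DMSO. Axial malformation scored as present/absent by brightfield microscopy at 120 hpf; dead embryos not scored.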

Assay [8] in a line: Tanguay_ZF_120hpf_MORT: Oregon State University Tanguay Lab 120 Hour Post-fertilization zebrafish Assay for Mortality (AID 2284399; active means hit-call score of the fitted dose curve at least 0.9, where 1 is the maximum; inactive means score below 0.9). Summed up:
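Dechorionated wild-type Tropical 5D zebrafish embryos, one per well from 6 hpf, static exposure to 120 hpf at 28C in sealed dark plates, 0.64% DMSO final. Mortality scored as binary by brightfield at 24 and 120 hpf.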

Assay [9] in a line: TAMU_PeakParms_SingleDonor1434_Asystole: Texas A&M University (TAMU) 1.5-hr Human Induced Pluripotent Stem Cell (iPSC)-derived Cardiomyocytes Calcium (Ca+2) Flux Assay for Cardiotoxicity: Asystole (quiescence of beating) (AID 2284328). The essentials:
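Human iPSC-derived cardiomyocytes (donor 1434) were exposed to 0.2, 1, 10 and 100 uM compound in 0.5% DMSO for 90 min at 37C. Ca2+-dye fluorescence gave average peak frequency; POD is EC95, a 95% beat-rate drop versus DMSO.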

The nature of assay [10]: CCTE_Deisenroth_H295R-HTRF_384WELL_ESTRADIOL: CCTE's H295R-HTRF Assay Evaluation of Estradiol Concentration, Deisenroth Lab (AID 2284361; active means hit-call score of the fitted dose curve at least 0.9, where 1 is the maximum; inactive means score below 0.9). To be noted: actives raise or lower the signal. The essentials:
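H295R cells exposed 48 h to chemicals at 0.001 - 100 uM final (nine points, triplicate); estradiol in conditioned medium measured by HTRF immunoassay, fitted bidirectionally versus DMSO. Viability by CellTiter-Glo on same plates.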
Background: Time-resolved FRET reads energy transfer from a long-lived donor to a nearby acceptor.

Assay [11] is described as follows: CCTE_Deisenroth_H295R-HTRF_384WELL_TESTOSTERONE: CCTE's H295R-HTRF Assay Evaluation of Testosterone Concentration, Deisenroth Lab (AID 2284373; active means hit-call score of the fitted dose curve at least 0.9, where 1 is the maximum; inactive means score below 0.9). The settings on record: actives raise or lower the signal. Summed up: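 Secreted testosterone was quantified by HTRF immunoassay of medium from human adrenocortical H295R cells after 48 h chemical exposure at 0.001–100 uM final. Gain or loss was fitted against DMSO. ATP-based viability was read on matched wells, five experimental replicates.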

For the next assay, the system named is SRD5A2 (gene 6716). The assay is described as follows: CCTE_Deisenroth_5AR_NBTE_ratio: CCTE's 5alpha-reductase NanoBRET Target Engagement Assay - Ratio, Deisenroth Lab (AID 2284322; active means hit-call score of the fitted dose curve at least 0.9, where 1 is the maximum; inactive means score below 0.9). To be noted: actives raise or lower the signal. Summed up:
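Reverse-transfect HEK293T with pNLF1-C-SRD5A2, express 20 h. Pre-incubate cells with chemical 3 h (8-point series, 10 nM - 29.9 uM, duplicate). Add testosterone tracer, 2 h more. Add substrate/inhibitor, read donor and acceptor emission.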
For orientation: BRET reads energy transfer from a luciferase to a nearby fluorophore.

Results filed as inconclusive are left out. Calls of active or inactive are those of the source. How the source made its calls, unless noted: active means hit-call score of the fitted dose curve at least 0.9, where 1 is the maximum; inconclusive means response in the unintended direction; inactive means score below 0.9.

`c1ccc(NNc2ccccc2)cc1`: the AC50 (commonly the concentration at which the activity in the assay is half-maximal) in the assay with SERPINA7 (gene 6906) is 39.1 µM (active).

For `COC(=O)Nc1nc2ccccc2[nH]1`, the outcome in assay [1], in assay [2] and in assay [3] was inactive.

As to `OCCOCCO`, the call in assay [1] was inactive.

Turning to `CCNS(=O)(=O)C(F)(F)C(F)(F)C(F)(F)C(F)(F)C(F)(F)C(F)(F)C(F)(F)C(F)(F)F`, the molecule was classed as inactive in assay [4], in [5] and in [8]. Besides, the figures for the AC50 in [6] and in assay [7] were 75.6 µM (active) and 70.1 µM (active), respectively.

As for `[O-][Cl+]O`, the molecule was called inactive in assay [1], in assay [2] and in assay [3].

`CCCCCOC(=O)c1ccccc1C(=O)OCCCCC`: the AC50 with SERPINA7 (gene 6906) is 7.46 µM (active).

Turning to `CNC(=O)Oc1cccc2c1OC(C)(C)C2`, the molecule was called inactive in assay [1], in assay [2] and in assay [3].

Consider `c1ccc(N=Nc2ccccc2)cc1`, for which the outcome in assay [9] was inactive. Further, the AC50 with SERPINA7 (gene 6906) is 50 µM (active).

Take `Nc1cc(Cl)cc(C(=O)O)c1Cl`: in the assay on SERPINA7 (gene 6906), the molecule was called inactive.

Consider `CC(C)COC(=O)c1ccccc1C(=O)OCC(C)C`, for which the molecule was classed as inactive in [2] and in assay [3]. Further, the AC50 with SERPINA7 (gene 6906) was 16.1 µM (active).

Consider `COP(=S)(OC)SCN1C(=O)c2ccccc2C1=O`, for which, in assay [1], the molecule was called inactive. In addition, the figures for the AC50 (in [2]; in assay [3]; in the assay on SERPINA7 (gene 6906)) were 80.7 µM (active), 83.8 µM (active) and 37.5 µM (active), respectively.

With `Nc1ccc([N+](=O)[O-])cc1`, the AC50 in the assay with SERPINA7 (gene 6906) is 41.4 µM (active).

Consider `CC(C)(C)C(O)(CCc1ccc(Cl)cc1)Cn1cncn1` (stereo unspecified), for which the result in [9], in assay [1] and in assay [10] was inactive. Moreover, the AC50 in the assay on SERPINA7 (gene 6906) is 26.9 µM (active); in assay [11] it was 2 µM (active).

Turning to `Clc1ccc(C(c2ccc(Cl)cc2)C(Cl)(Cl)Cl)cc1`, the result in [9] was inactive.

Consider `c1ccc2c(c1)-c1cccc3cccc-2c13`, for which, in the assay on SRD5A2 (gene 6716), the outcome was inactive.

Consider `CCCCOC(=O)c1ccccc1C(=O)OCc1ccccc1`, for which the result in assay [1], in [2] and in [3] was inactive. In the assay with SERPINA7 (gene 6906), the AC50 is 2.23 µM (active).

Consider `CC(C)(O)c1cnn2c(-c3ccc(F)c(-c4c(F)cccc4C#N)c3)cnc2n1`, for which, in the assay on SRD5A2 (gene 6716), the AC50 is 13.5 µM (active).

Turning to `O=C(Nc1ccccc1)c1ccccc1I`, the AC50 in the assay with SERPINA7 (gene 6906) was 15.7 µM (active).

Source of the values: PubChem BioAssay (EPA / NIEHS).
